Compound activity: PubChem, several laboratories
HGIII-sPLA2 inh – Blocks human group III sPLA2 activity; QFRET BODIPY PC-A2 liposome hydrolysis, fluorescence; inhibition, % at 12.2 µM; actives 0.56% (n = 370,000);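 active = inhibition above mean plus 3 SD of compounds lying within the high and low control bounds, cut at about 19% in these data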;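 note: 0% = median of test compound wells and 100% = no enzyme DMSO wells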
Target sequence (Q9NZ20 whole entry, looked up): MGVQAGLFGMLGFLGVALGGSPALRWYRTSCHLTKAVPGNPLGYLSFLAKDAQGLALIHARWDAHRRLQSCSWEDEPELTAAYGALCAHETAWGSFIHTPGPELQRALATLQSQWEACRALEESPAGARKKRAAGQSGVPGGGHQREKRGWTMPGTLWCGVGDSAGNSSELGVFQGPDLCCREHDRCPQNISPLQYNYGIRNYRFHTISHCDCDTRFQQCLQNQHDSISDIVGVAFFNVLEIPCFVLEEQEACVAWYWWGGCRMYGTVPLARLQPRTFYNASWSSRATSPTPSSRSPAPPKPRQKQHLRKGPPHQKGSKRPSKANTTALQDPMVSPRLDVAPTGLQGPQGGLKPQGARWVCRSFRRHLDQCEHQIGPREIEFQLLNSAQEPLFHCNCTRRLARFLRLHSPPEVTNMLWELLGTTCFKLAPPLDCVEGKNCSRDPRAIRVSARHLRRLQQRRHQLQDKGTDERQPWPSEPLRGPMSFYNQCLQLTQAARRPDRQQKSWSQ
GRIN3A LBD mod – modulates the human NR3A ligand-binding domain; NR3A LBD differential scanning fluorimetry, Tm shift; 0% = protein alone, 100% = glycine-bound protein; Tm shift relative to glycine control, % at 25 µM; actives 2.5% (n = 340,000); AID 1259313;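 active = melting temperature shift of at least 10% of the positive control shift, at one fixed dose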
ADAM10 inh – ADAM10 inhibition, QFRET primary screen. AID 720582. O14672. recombinant ADAM10, EDANS/DABCYL FRET peptide cleavage, 3 h. actives 0.62% (n = 370,000). inhibition, % at 7 µM;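 active = inhibition above a per-campaign cutoff equal to the mean of compounds falling between control-based bounds plus 3 SD, cut at about 20% in these data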;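 note: 0% = DMSO wells while the 100% control is not disclosed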
ADAM17 inh – inhibitors of human ADAM17; P78536; recombinant ADAM17, EDANS/DABCYL FRET peptide cleavage; inhibition, % at 6.95 µM; actives 0.83% (n = 370,000);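 active = inhibition above the mean of compounds lying between control limits plus 3 SD, set per campaign, cut at about 8.5% in these data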;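 note: 0% = DMSO-only wells as the low control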
FAS-TE inh – inhibitors of human fatty acid synthase thioesterase domain; recombinant FAS-TE, OMFH fluorogenic substrate, fluorescence endpoint; inhibition, % at 15 µM; actives 0.67% (n = 360,000);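 active = compounds whose normalised, plate-corrected inhibition of enzyme fluorescence in the single-dose primary screen is 50% or more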;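 note: 0% = DMSO with enzyme and 100% = substrate without enzyme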
sPLA2 confirm – human GIII-sPLA2 inhibition, confirmation; shares compounds with HGIII-sPLA2 inh; recombinant hGIII-sPLA2, BODIPY PC-A2 QFRET fluorescence; inhibition, % at 12.2 µM; actives 34% (n = 2,000); AID 743280;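 active = mean inhibition across triplicates above the hit cutoff set in the earlier primary screen, cut at about 19% in these data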;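 note: 0% = enzyme with DMSO and 100% = DMSO wells lacking enzyme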
535nm interf – optically interferes with 535nm fluorescence in sPLA2 counter-screen; shares compounds with HGIII-sPLA2 inh; BODIPY FL product fluorescence interference, QFRET; inhibition, % at 12.2 µM; actives 8.5% (n = 2,000); AID 743282;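 active = average inhibition above the solvent-only control mean plus 3 SD, cut at about 6% in these data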;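 note: 0% = DMSO with substrate plus product and 100% = DMSO with substrate alone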
535nm interf DR – 535nm optical interference dose response, HGIII-sPLA2 counter-screen. shares compounds with HGIII-sPLA2 inh. BODIPY FL product fluorescence interference, cell-free. IC50, µM. 240 tested, under 10 active. AID 743455;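 active = IC50 at or below 10 µM; inactive = IC50 above 10 µM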
Starred values were filed as active, the others as inactive; ! = not active in a repeat. The list is not random: actives were taken first. Their share in the collection is about 4.3%.

CC(C)C[C@H]1CNC(=S)N1C[C@H]1CCCN1C[C@H](CC(C)C)N1C[C@H](Cc2ccc(O)cc2)N(CC2CCCCCC2)C1=S was read as HGIII-sPLA2 inh -13.8, ADAM10 inh 2.8, ADAM17 inh -2.5 and FAS-TE inh -85.1.
C=C(C)c1cccc(C(C)(C)NC(=O)Nc2ccccc2OCC)c1 was read as HGIII-sPLA2 inh 20.9*, GRIN3A LBD mod -1.7, ADAM10 inh -2.7, ADAM17 inh -5.3, FAS-TE inh -5.9, sPLA2 confirm -0.2 and 535nm interf -6.6.
Screening CN(C)c1ccc(NC(=O)Nc2ccc3c(c2)nnn3C)cc1 returned HGIII-sPLA2 inh 19.2*, GRIN3A LBD mod 0.7, ADAM10 inh -10.8, ADAM17 inh -9.8, FAS-TE inh 1.2, sPLA2 confirm 7.2 and 535nm interf -4.5.
Screening O=C(Nc1nc(-c2ccccn2)cs1)c1ccc(Br)s1 returned HGIII-sPLA2 inh 38.1*, GRIN3A LBD mod 26.1*, ADAM10 inh -6.6, ADAM17 inh -2.5, FAS-TE inh 4.2, sPLA2 confirm 26.9* and 535nm interf -0.1.
`COc1ccc2c(c1)CNC2CS(=O)(=O)NCC(C)C` (configuration not stated) gave HGIII-sPLA2 inh 4.2, ADAM10 inh -79.1 and ADAM17 inh -22.3.
CCN(CC)S(=O)(=O)c1cccc(NC(=O)C(=O)c2c(-c3ccccc3)cc3ccccn23)c1 was read as HGIII-sPLA2 inh -11.1, GRIN3A LBD mod 3.4, ADAM10 inh 13.3, ADAM17 inh 4.8 and FAS-TE inh 26.9.
C=CCC[C@H](Cc1ccc(F)cc1)C(=O)OC[C@@H]1CCCN1C(=O)[C@@H](CC=C)CC(=O)NCCO was read as HGIII-sPLA2 inh -1.4, GRIN3A LBD mod -1.8, ADAM10 inh 5.3, ADAM17 inh 1.0 and FAS-TE inh 5.3.
For COc1ccc2c(c1)CO[C@H]([C@H](O)COC(C)=O)[C@H]2/C=C/c1ccccc1 the results were HGIII-sPLA2 inh -5.6, ADAM10 inh -3.4 and ADAM17 inh 1.8.
Screening Clc1cccc(C[n+]2cc(-c3ccccc3)n3c2CCC3)c1 returned HGIII-sPLA2 inh 19.3*, GRIN3A LBD mod -2.1, ADAM10 inh -0.9, ADAM17 inh -0.9, FAS-TE inh -7.6, sPLA2 confirm 5.4 and 535nm interf -25.7.
Screening CCN1CCN(c2nc3c(C)cccn3c(=O)c2/C=C(\C#N)S(=O)(=O)c2ccc(C)cc2)CC1 returned HGIII-sPLA2 inh -5.6, GRIN3A LBD mod -18.6, ADAM10 inh -28.8, ADAM17 inh -9.2 and FAS-TE inh 30.9.
`CCOC(=O)[C@@]12CCC3=C1N(CCC3)C(=O)[C@H](CC(=O)N1CCN(C(=O)C3CC3)CC1)C2` gave HGIII-sPLA2 inh 10.4, ADAM10 inh -8.8 and ADAM17 inh -9.7.
Screening COc1ccccc1NC(=S)NNC(=O)c1ccccc1Br returned HGIII-sPLA2 inh 22.1*, GRIN3A LBD mod -2.8, ADAM10 inh 12.9, ADAM17 inh -1.0, FAS-TE inh -15.4, sPLA2 confirm 19.0 and 535nm interf -0.3.
C=CCN(CC#CC1=CCCCC1)Cc1ccc(OC)cc1OC was read as HGIII-sPLA2 inh 0.9, ADAM10 inh 1.4 and ADAM17 inh -0.6.
O=C(C1CCCN(S(=O)(=O)c2ccc(Br)s2)C1)N1CCN(Cc2ccccc2)CC1 (configuration not stated) was read as HGIII-sPLA2 inh -11.7, ADAM10 inh -1.9 and ADAM17 inh 1.0.
For O=C(NCCCN1CCCC1=O)c1ccc(CNS(=O)(=O)c2ccc(F)cc2)cc1 the results were HGIII-sPLA2 inh 71.6*, GRIN3A LBD mod 0.1, ADAM10 inh 5.3, ADAM17 inh 6.7, FAS-TE inh -3.0, sPLA2 confirm -1.1 and 535nm interf -10.2.
Screening CCCCCn1c(=NC(=O)c2cccnc2)c(C#N)cc2c(=O)n3cccc(C)c3nc21 returned HGIII-sPLA2 inh 19.7*, GRIN3A LBD mod 1.4, ADAM10 inh -436.4, ADAM17 inh -140.1, FAS-TE inh 21.5, sPLA2 confirm 0.5 and 535nm interf -4.2.
For CC(=O)Nc1sc(N/N=C\c2cccc(Cl)c2)nc1-c1cccs1 the results were HGIII-sPLA2 inh 25.0*, GRIN3A LBD mod 13.8*, ADAM10 inh 0.6, ADAM17 inh 6.2, FAS-TE inh -9.8, sPLA2 confirm 35.4* and 535nm interf 13.6*.
Screening COc1ccc(-n2cc(COC(=O)NCCc3ccccc3)nn2)cc1 returned HGIII-sPLA2 inh 4.8, ADAM10 inh -1.4 and ADAM17 inh -2.8.
For O=C(NNC(=O)c1cc2cc(Br)ccc2oc1=O)c1ccc(O)cc1O the results were HGIII-sPLA2 inh 20.3*, GRIN3A LBD mod 16.8*, ADAM10 inh 1.0, ADAM17 inh 1.2, FAS-TE inh 3.6, sPLA2 confirm 26.2* and 535nm interf -0.3.
For O=C(NNC(=S)Nc1ccc(Cl)cc1)c1ccccc1 the results were HGIII-sPLA2 inh 19.2*, GRIN3A LBD mod -20.9, ADAM10 inh 6.2, ADAM17 inh -3.3, FAS-TE inh -3.6, sPLA2 confirm 39.4*, 535nm interf 3.0 and 535nm interf DR >122.
For S=C(NCCc1ccccc1)N/N=C/c1cccs1 the results were HGIII-sPLA2 inh 20.0*, GRIN3A LBD mod -6.9, ADAM10 inh 7.4, ADAM17 inh 5.9, FAS-TE inh 15.2, sPLA2 confirm 20.3* and 535nm interf -0.7.
For CC[C@@]12C(=O)N(c3cccc(F)c3)C(=O)N1[C@H](c1ccc(OC)cc1)[C@@H]1C(=O)N(C(C)(C)C)C(=O)[C@@H]12 the results were HGIII-sPLA2 inh -9.7, GRIN3A LBD mod 0.2, ADAM10 inh 0.5, ADAM17 inh -3.8 and FAS-TE inh -4.3.
`O=C(Nc1ccc(Cl)c(S(=O)(=O)N2CCCCC2)c1)c1ccncc1` gave HGIII-sPLA2 inh 2.0, GRIN3A LBD mod -1.7, ADAM10 inh -1.1, ADAM17 inh -4.4 and FAS-TE inh -4.8.
For Cc1cc(Cl)ccc1NC(=O)C(=O)N/N=C/c1ccc2c(c1)OCO2 the results were HGIII-sPLA2 inh 0.6, GRIN3A LBD mod -1.3, ADAM10 inh -6.6, ADAM17 inh 1.4 and FAS-TE inh -5.3.
`Oc1ccccc1/C=N/NC(=S)NCCc1ccccc1` gave HGIII-sPLA2 inh 19.6*, GRIN3A LBD mod 27.7*, ADAM10 inh -16.0, ADAM17 inh -6.1, FAS-TE inh 17.3, sPLA2 confirm 21.3* and 535nm interf 7.3*.
Screening Oc1c(C=C2N=c3ccccc3=N2)sc(=S)n1C1CCCCC1 returned HGIII-sPLA2 inh 20.0*!, GRIN3A LBD mod -3.0, ADAM10 inh 2.4, ADAM17 inh -1.0, FAS-TE inh -5.5, sPLA2 confirm -5.0 and 535nm interf -1.4.
